Results filed as inconclusive are left out. Calls of active or inactive are those of the source. The call rests on the fitted dose curve; in most records, active means well fitted curve in the direction sought with a large enough effect; inconclusive means small, poorly fitted or top-dose-only effect, or another doubt; inactive means no such curve, though single readings can be large; an effect the other way counts as inactive or inconclusive.
Key:
[1] = qHTS of pediatric cancer cell lines to identify multiple opportunities for drug repurposing: Primary screen for control Hh wild type fibroblast cells (AID 1347106);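 further: series mostly up to about 46 µM; a drop in luminescence marks cytotoxicity and a rise apparent proliferation; nearly all actives have a fitted effect of over 55% in size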
Summary of the method: (§1)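 Cells (500-1,000/well) in growth media were settled 5 h at 37 degrees C, then given compounds for 48 h. Viability was read as CellTiter-Glo luminescence. Primary runs used MIPE at 11 points (0.78 nM-46 µM) and NPC at 8 points (0.59 nM-46 µM); follow-ups used 11 points.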

[2] = qHTS of pediatric cancer cell lines to identify multiple opportunities for drug repurposing: Primary screen for Rh30 cells (AID 1347107); further: series mostly up to about 46 µM; nearly all actives have a fitted effect of over 75% in size
Summary of the method: as §1

[3] = qHTS of pediatric cancer cell lines to identify multiple opportunities for drug repurposing: Primary screen for Rh41 cells (AID 1347108);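 further: series mostly up to about 46 µM; luminescence drop marks cytotoxic hits; nearly all actives have a fitted effect of over 70% in size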
Summary of the method: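 Quantitative HTS format: each compound titrated (MIPE 11 points from 0.78 nM, NPC 8 points from 0.59 nM) onto cells plated 5 hours earlier. After 48 h at 37 degrees C, CellTiter-Glo luminescence was recorded.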

[4] = qHTS of pediatric cancer cell lines to identify multiple opportunities for drug repurposing: Confirmatory screen for NB1643 cells (AID 1347109); further: nearly all actives have a fitted effect of over 45% in size; further: potency means the concentration at half of the fitted maximal effect
Summary of the method: as §1

[5] = qHTS of pediatric cancer cell lines to identify multiple opportunities for drug repurposing: Confirmatory screen for A673 cells (AID 1347110);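 further: potency means the concentration at half of the fitted maximal effect; cells exposed to compound for 48 h before the viability read; nearly all actives have a fitted effect of over 65% in size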
Summary of the method: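 Viability was read as ATP luminescence (CellTiter-Glo) after 48 h of compound exposure at 37 C in A673 cells seeded at 500-1,000/well. Titrations reached 46 uM final, with 11 points in the confirmatory screen. Concentration-response curves were fitted directly.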

[6] = qHTS of pediatric cancer cell lines to identify multiple opportunities for drug repurposing: Confirmatory screen for SK-N-MC cells (AID 1347111);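 further: cells exposed to compound for 48 h before the readout; nearly all actives have a fitted effect of over 70% in size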; further: potency means the concentration at half of the fitted maximal effect
Summary of the method: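 Metabolically active cells were quantified by ATP-dependent luminescence (CellTiter-Glo, 15 min at room temperature) following 48 h treatment. Cells had been plated at 500-1,000 per well and settled for 5 h beforehand.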

[7] = qHTS of pediatric cancer cell lines to identify multiple opportunities for drug repurposing: Confirmatory screen for BT-12 cells (AID 1347112); further: nearly all actives have a fitted effect of over 55% in size
Summary of the method: as §1

[8] = qHTS of pediatric cancer cell lines to identify multiple opportunities for drug repurposing: Confirmatory screen for LAN-5 cells (AID 1347113); further: nearly all actives have a fitted effect of over 65% in size
Summary of the method: as §1

[9] = qHTS of pediatric cancer cell lines to identify multiple opportunities for drug repurposing: Confirmatory screen for DAOY cells (AID 1347114); further: nearly all actives have a fitted effect of over 65% in size
Summary of the method: (§2)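 Viability measured as metabolically active cells via CellTiter-Glo luminescence following 48 hours of compound exposure, 11-point dilutions in confirmatory testing. 500-1,000 cells/well plated 5 hours before dosing; controls were DMSO and 2.3 µM bortezomib.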

[10] = qHTS of pediatric cancer cell lines to identify multiple opportunities for drug repurposing: Confirmatory screen for SJ-GBM2 cells (AID 1347116); further: nearly all actives have a fitted effect of over 60% in size
Summary of the method: as §2

Measured: Potency

CC1=C(C(=O)O)N2C(=O)[C@@H](NC(=O)[C@H](N)c3ccc(O)cc3)[C@H]2SC1
inactive: [1] | [2] | [3]

CN=C(NC#N)Nc1ccc(C2=NNC(=O)CC2C)cc1 (stereo unspecified)
inactive: [1] | [2] | [3]

C[C@H](CCC(=O)O)[C@H]1CC[C@H]2[C@@H]3C(=O)C[C@@H]4CC(=O)CC[C@]4(C)[C@H]3CC(=O)[C@]12C
inactive: [1] | [2] | [3]

CC(C)COC(=O)c1ccc(N)cc1
inactive: [1] | [2] | [3]

CCOC(=O)/C=C(C)/C=C/C=C(C)/C=C/c1c(C)cc(OC)c(C)c1C
inactive: [1] | [2] | [3]

CC(C)(C)NC(=O)[C@@H]1CN(Cc2cccnc2)CCN1C[C@@H](O)C[C@@H](Cc1ccccc1)C(=O)N[C@H]1c2ccccc2C[C@H]1O
inactive: [1] | [2] | [3]

COc1cc(OC)cc(OC)c1
inactive: [1] | [2] | [3]

c1ccc(OCc2ccc(CCCN3CCOCC3)cc2)cc1
inactive: [1] | [2] | [3]

CCCCCCc1ccc(O)cc1O
inactive: [1] | [2] | [3]

CCOC(=O)n1ccn(C)c1=S
inactive: [1] | [2] | [3]

CCCCCCCCCCCCCCCCCC(=O)OCC(O)CO (stereo unspecified)
inactive: [1] | [2] | [3]

CN1CCN(CCCN2c3ccccc3Sc3ccc(S(=O)(=O)N(C)C)cc32)CC1
inactive: [1] | [2] | [3]

CCN(CCCc1ccccc1)CCCc1ccccc1
inactive: [1] | [2] | [3]

O=C(Nc1ccc(Oc2ccc(Cl)cc2)c(Cl)c1)c1cc(I)cc(I)c1O
inactive: [1] | [2] | [3]

CC/C(=C(/CC)c1ccc(O)cc1)c1ccc(O)cc1
inactive: [1] | [2] | [3]

O=C(COc1ccc(Cl)cc1)N1CCN(Cc2ccc3c(c2)OCO3)CC1
inactive: [1] | [2] | [3]

OCc1ccccc1O
inactive: [1] | [2] | [3]

CC(Cc1cccc(C(F)(F)F)c1)NCCOC(=O)c1ccccc1 (stereo unspecified)
inactive: [1] | [2] | [3]

Cc1c(F)c(N2CCNC(C)C2)cc2c1c(=O)c(C(=O)O)cn2C1CC1 (stereo unspecified)
inactive: [1] | [2] | [3]

NCCC(O)(P(=O)(O)O)P(=O)(O)O
inactive: [1] | [2] | [3]

CC(=O)OCC(=O)[C@@]1(O)[C@H](C)C[C@H]2[C@@H]3CCC4=CC(=O)C=C[C@]4(C)[C@@]3(F)[C@@H](O)C[C@@]21C
active: [4] 20.8 µM | [5] 9.27 µM | [6] 29.3 µM
inactive: [1] | [2] | [3]

CC(C)N=C(N)/N=C(\N)Nc1ccc(Cl)cc1
inactive: [1] | [2] | [3]

C[C@H]1C[C@H]2[C@@H]3CCC4=CC(=O)C=C[C@]4(C)[C@@]3(Cl)[C@@H](O)C[C@]2(C)[C@@]1(O)C(=O)CO
active: [5] 18.5 µM
inactive: all other assays above

CN1CCCC(CC2c3ccccc3Sc3ccccc32)C1 (stereo unspecified)
inactive: [1] | [2] | [3]

O=C1OC2(c3ccc(O)cc3Oc3cc(O)ccc32)c2ccccc21
inactive: [1] | [2] | [3]

O=C1OCCN1/N=C/c1ccc([N+](=O)[O-])o1
inactive: [1] | [2] | [3]

c1ccc(CNCCNCc2ccccc2)cc1
inactive: [1] | [2] | [3]
